Sampled rows, rich in hits. Any-hit rate of the full collection: about 19%.
Pf growth 48h: Primary qHTS for delayed death inhibitors of the malarial parasite plastid, 48 hour incubation; 310,000 compounds, 5.9% hits; P. falciparum luciferase growth in erythrocytes, 48 h; Potency, µM (series often up to 28.7 µM), without a hit: top-dose activity change, negative = inhibition, actives largely listed as inhibitors; AID 504832, 2011; note: potency is the fitted concentration of half-maximal effect; % is set by controls: 0 for no effect and ±100 for the full control effect
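Firefly luciferase activity from engineered P. falciparum reports growth; inhibitors lower the luminescent signal. Cultures contained 2% hematocrit erythrocytes at 0.1% final parasitemia.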
Pf growth 96h: Primary qHTS for delayed death inhibitors of the malarial parasite plastid, 96 hour incubation | P. falciparum luciferase reporter growth, 96 h | Potency, µM (highest dose often 28.7 µM), without a hit: top-dose activity change, negative = inhibition, hits mostly inhibitors | 320,000 compounds, 6.9% hits | AID 504834, 2011; note: potency is the fitted concentration of half-maximal effect; % is set by controls: 0 for no effect and ±100 for the full control effect
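Infected RBCs, 2% Hct / 0.05% parasitemia final; luciferase-reporter P. falciparum; cpd 96 h, 37 C, 5% CO2; luciferase detection reagent; luminescence.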
AMA1 RON2 block: qHTS for Inhibitors of AMA1-RON; Towards Development of Antimalarial Drug Lead: Primary Screen | Plasmodium falciparum AMA1 (3D7) - RON2 peptide interaction | AlphaScreen AMA1-biotinylated RON2 peptide binding | Potency, µM (doses to about 58.2 µM), inactives show at the top dose activity change, negative = inhibition, most hits filed as inhibitors | 360,000 compounds, 0.2% hits | AID 720542, 2013;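 note: potency is the fitted concentration of half-maximal effect; 0% = vehicle wells and -100% = peptide control; nearly all actives have a fitted effect of over 45% in size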
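AMA1 (3D7) with his tag at 25 nM final met compounds first, then biotinylated RON2 peptide at 25 nM; detection used donor plus acceptor beads, 10 µg/mL apiece, read by AlphaScreen after 30 min at room temperature.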
CHX counter: Cycloheximide Counterscreen for Small Molecule Inhibitors of Shiga Toxin. cell reporter, cycloheximide protein synthesis inhibition counterscreen. max response, %. 300,000 compounds, 12% hits. AID 2314, 2010; in the data active = max response mostly above about 13%, no sharp cut-off; inactive = mostly below about 14%; note: read at 38.3 µM for the half of the compounds with a filed dose; 0% is about no effect
Shiga inhibitor: A qHTS for Small Molecule Inhibitors of Shiga Toxin | Vero cells, Shiga toxin protein synthesis inhibition reporter | inhibition, % at 38.7 µM | 290,000 compounds, 9.2% hits; in the data active = inhibition mostly above about 28%, no sharp cut-off; inactive = mostly below about 43%; note: 0% is about no effect
SARS PLpro yeast: qHTS of Yeast-based Assay for SARS-CoV PLP; Potency, µM (doses to about 32.9 µM), without a hit: top-dose activity, positive = growth rescue, hits mostly activators; 330,000 compounds, 0.19% hits; S. cerevisiae expressing SARS-CoV PLpro, growth rescue; AID 485353, 2010; calls by dose curve; note: potency is the fitted concentration of half-maximal effect; 0% is about no effect; nearly all actives have a fitted effect of over 55% in size
* marks the source's active call; other numbers are inactive results; ? = inconclusive; nt = not tested or not shown; + = active, no number; [ ] = another dose, or the depositor's remark. Unless noted, calls come from the whole dose curve; as a rule, active = well fitted curve in the direction sought with a large enough effect; inconclusive = small, poorly fitted or top-dose-only effect, or another doubt; inactive = no such curve, though single readings can be large; an effect the other way counts as inactive or inconclusive.

SMILES	Pf growth 48h	Pf growth 96h	AMA1 RON2 block	CHX counter	Shiga inhibitor	SARS PLpro yeast
Cc1nc(-c2ccccc2)sc1C(=O)Nc1ccccc1F	-25.1%	-0.6%	8.9%	46.3*	28.8	-1.8%
O=[N+]([O-])c1cccc(/C([O-])=C(/C(=S)Nc2ccccc2)[n+]2ccccc2)c1	-8.8%	?	8.7%	80.4*	+	-16.6%
CN(CC(=O)NC(=O)NC1CCCCC1)CC(=O)Nc1ccc(OC(F)(F)F)cc1	5.22µM*	?	72.9%	nt	nt	-3.6%
O=c1cc(O)c2sc3nc(-c4cccnc4)cc(C(F)(F)F)c3c2[nH]1	6.0%	3.7%	-4.2%	-4.1	17.3	14.3%
O=C(Nc1ccc2[nH]ncc2c1)c1ccc(F)cc1	225.9%	12.6%	20.1%	19.2*	55.4*	0.4%
CN(Cc1nc2ccccc2n1C)c1ccccc1	0.0%	?	-5.4%	12.1	37.7	-2.2%
C/C(=N/NC(=O)c1ccncc1)c1cc2ccc(O)cc2oc1=O	18.8%	?	49.8%	-1.0	-14.0	?
CN(/N=C/c1cccnc1)c1cnn(-c2ccc(F)c(Cl)c2)c(=O)c1Cl	0.0%	nt	-2.5%	20.3*	82.2	0.3%
c1ccc2c(c1)COC(CNC1CCCCC1)OC2	22.3%	3.9%	7.8%	11.3	10.1	1.3%
O=C(c1ccccc1)c1c[nH]c2cc3c(cc2c1=O)OCCO3	45.7%	14.7µM*	-16.0%	17.0*	44.8*	5.4%
CCN(CC)CCn1c(=O)n(-c2ccc(Cl)cc2)c(=O)c2c3c(sc21)CN(C)CC3	4.65µM*	-14.8%	14.1%	2.1	51.6	-6.0%
C=C(C)COc1ccc(-c2nc(N)ncc2-c2ccc(Cl)cc2)c(O)c1	13.1µM*	?	-11.9%	-2.0	-7.1	-6.4%
NC(=O)c1nsc(C(=O)N(CC(=O)NC2CCCCC2)c2ccc(Cl)cc2)c1N	-22.0%	?	21.3%	1.2	-3.9	3.8%
COc1ccc(CC(=O)Nc2cccc(-c3csc(C)n3)c2)cc1	6.5%	nt	4.0%	16.2	36.5	3.0%
COc1ccc(OC)c(N/C(C)=C/C(=O)c2ccccc2)c1	126.3%	11.2%	5.3%	91.3*	26.9*	9.1%
COc1ccccc1NC(=O)CCN1C(=O)C2C3CCC(C3)C2C1=O (stereo not drawn)	-27.9%	?	13.1%	-2.2	-1.9	-3.3%
O=C(Nc1ccc2nc3n(c(=O)c2c1)CCCCC3)c1cc([N+](=O)[O-])ccc1F	3.9%	?	-1.8%	36.8*	31.7*	-2.6%
Cc1ccc(C)c(Cn2nnc3c(=O)[nH]c(C4CCCN(C(=O)c5cccs5)C4)nc32)c1 (stereo not drawn)	?	-0.7%	14.7%	-2.8	2.4	5.6%
COc1cc(/C=N/NC(=O)c2ccccn2)cc2c1OCO2	166.7%	1.7%	73.8%	57.1*	106.9*	-4.1%
O=c1c(NCCc2ccccc2)c(-c2ccccc2)c1=O	2.08µM*	-15.8%	6.3%	5.9	25.1	1.6%
N/C(=N\NC(=O)Nc1ccc(Cl)cc1)c1ccccn1	139.9%	202.9%	-21.6%	38.7*	87.9*	0.5%
Cc1ccc(CSCC(=O)Nc2ccccc2C(=O)O)cc1	44.3%	2.08µM*	-1.6%	35.6*	47.1*	3.5%
NS(=O)(=O)c1ccc(CCNS(=O)(=O)c2ccc(Cl)nc2)cc1	-11.1%	-7.9%	-9.3%	-1.4	-5.2	0.8%
O=C(CN1C(=O)NC2(CCc3ccccc32)C1=O)NCc1cccc(C(F)(F)F)c1 (stereo not drawn)	nt	nt	-10.0%	nt	nt	-0.5%
O=C(c1cc(COc2ccc(F)cc2F)on1)N1CC2C[C@@H]3CC1C[C@H](C2)C3	?	?	5.4%	43.2*	115.2*	-1.1%
SMILES	Pf growth 48h	Pf growth 96h	AMA1 RON2 block	CHX counter	Shiga inhibitor	SARS PLpro yeast
COc1cccc(C(=O)Nc2ccccc2F)c1	79.7%	31.9%	7.8%	30.0*	98.2*	-1.7%
O=C(CSc1ccccc1)Nc1ccccc1C(=O)O	20.4%	1.6%	1.9%	27.1*	87.5*	nt
CC1(C)Cc2cccc(Oc3ccc(S(=O)(=O)N4CCCC4)cn3)c2O1	11.7µM*	?	-3.5%	8.6	-0.4	-0.4%
O=C(Nc1ccccc1N1CCOCC1)c1ccc(Cl)c(S(=O)(=O)NCc2ccco2)c1	?	?	-9.5%	28.4*	73.9	0.1%
Cc1ccc(-c2ccc(CCC(=O)O)n2-c2cccc(O)c2)cc1	131.2%	nt	-11.6%	40.3*	120.8*	2.1%
Nc1ccccc1SCc1cn2cccnc2n1	38.3%	33.3%	2.4%	24.0*	79.7*	-1.0%
Cn1ccc2c(N3CCCCCCC3)cc3c(c21)C1CCC3O1 (stereo not drawn)	nt	nt	25.1µM*	nt	nt	nt
COc1cccc(NC(=O)CSc2nc(O)c(C)c(=O)n2-c2ccc(C)cc2)c1	-5.2%	10.4µM*	-2.8%	0.7	-4.0	3.0%
CS(=O)(=O)N1CCC(C(=O)N2CCN(C(c3ccccc3)c3ccccc3)CC2)CC1	?	7.4%	-4.7%	-0.8	-2.0	-0.5%
O=C1NC(=O)/C(=C\c2ccc(Br)o2)S1	30.9%	4.8%	11.4%	23.4*	19.9*	-10.7%
O=C1CN(S(=O)(=O)c2cccc(Br)c2)CCN1	nt	nt	2.3%	nt	nt	-0.6%
S=C1SCN(CC2CC2)CN1CC1CC1	?	5.22µM*	18.7%	-2.5	-10.7	3.2%
O=C(Nc1cccc(C(=O)O)c1)/C(=C\c1ccco1)NC(=O)c1ccc(Br)o1	23.6%	82.7%	8.5%	-3.7	-8.4	0.5%
COC(=O)c1ccccc1NC(=O)CSc1ccccc1	-19.9%	0.3%	1.9%	1.1	24.8	-0.1%
COCCN(C(=S)Nc1ccccc1C)C(C)c1cccs1 (stereo not drawn)	19.9%	-15.6%	-18.2%	7.7	-5.7	?

Screens: PubChem BioAssay, National Center for Advancing Translational Sciences (NCATS)
